# Source: PubChem (several laboratories)
# HSP90 refold inh – HSP90 refolding inhibition in rabbit reticulocyte lysate; luciferase refolding luminescence, 3 h; inhibition, % at 5.6 µM; 290,000 tested, 0.91% active; AID 1789;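 active = inhibition above the screen-wide mean plus 3 SD, computed separately per campaign, cut at about 16% in these data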;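 note: 0% = DMSO wells and 100% = 60 µM geldanamycin wells; inhibitors lower the luminescence because luciferase stays unfolded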
# HIF-2a inh – blocks HIF-2a reporter activity. inhibition, % at 18.8 µM. AID 624352. 786-0 RCC cells HIF-2a reporter, luciferase luminescence, overnight. 360,000 tested, 0.72% active;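 active = inhibition of the luminescence signal of 40% or more relative to plate controls, in a single-dose primary screen at 18.75 µM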
# aSyn UTR inh – MLPCN primary screen, SNCA 5' untranslated region. alpha-synuclein 5'UTR reporter, inhibitor activity. inhibition, % (tested at 7.5 µM). 300,000 tested, 0.82% active; in the data active = inhibition above about 60%;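 note: H4 neuroglioblastoma cells stably carrying SNCA 5'UTR luciferase fusion; 0% = DMSO wells and 100% = positive control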
# TRAIL sens C8 – sensitizes caspase-8 expressing cells to TRAIL. NB7+C8 cells + TRAIL, ATPlite viability luminescence. inhibition (viability loss, TRAIL sensitization), % at 10 µM. 360,000 tested, 1% active;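 active = compounds causing at least 50% loss of cell viability in the single-dose screen, relative to plate controls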
# TWEAK-Fn14 inh – TWEAK-Fn14 signaling inhibition. TWEAK-stimulated Fn14 reporter cells, luciferase luminescence, 8 h. inhibition, % at 10 µM. 360,000 tested, 2% active; in the data active = inhibition above about 50%
# TROY signal inh – blocks TROY-dependent signaling in reporter cells. Q293 LMP1-TROYcd NF-kB luciferase reporter, 4 h. inhibition, % at 10 µM. 360,000 tested, 0.98% active;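 active = compounds whose plate-normalised and pattern-corrected inhibition of the luciferase reporter signal at the single screening dose is 50% or more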
# HSP90 confirm – confirmation of HSP90 inhibitors; shares compounds with HSP90 refold inh; rabbit reticulocyte lysate, luciferase refolding luminescence, 3 h; inhibition, % at 5.9 µM; 2,300 tested, 64% active; in the data active = inhibition above about 18%;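 note: 0% = vehicle wells and 100% = reference inhibitor wells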
# FLuc counter – counter-screen for HSP90 inhibitors: inhibitors of firefly luciferase | shares compounds with HSP90 refold inh | purified native firefly luciferase, luminescence | inhibition, % at 5.9 µM | 2,300 tested, 48% active;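 active = inhibition above the mean inhibition of all tested sample wells plus 3 SD, cut at about 10% in these data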;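 note: 0% = DMSO with luciferase and 100% = wells lacking luciferase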
# Target sequence (P08659 whole entry, looked up): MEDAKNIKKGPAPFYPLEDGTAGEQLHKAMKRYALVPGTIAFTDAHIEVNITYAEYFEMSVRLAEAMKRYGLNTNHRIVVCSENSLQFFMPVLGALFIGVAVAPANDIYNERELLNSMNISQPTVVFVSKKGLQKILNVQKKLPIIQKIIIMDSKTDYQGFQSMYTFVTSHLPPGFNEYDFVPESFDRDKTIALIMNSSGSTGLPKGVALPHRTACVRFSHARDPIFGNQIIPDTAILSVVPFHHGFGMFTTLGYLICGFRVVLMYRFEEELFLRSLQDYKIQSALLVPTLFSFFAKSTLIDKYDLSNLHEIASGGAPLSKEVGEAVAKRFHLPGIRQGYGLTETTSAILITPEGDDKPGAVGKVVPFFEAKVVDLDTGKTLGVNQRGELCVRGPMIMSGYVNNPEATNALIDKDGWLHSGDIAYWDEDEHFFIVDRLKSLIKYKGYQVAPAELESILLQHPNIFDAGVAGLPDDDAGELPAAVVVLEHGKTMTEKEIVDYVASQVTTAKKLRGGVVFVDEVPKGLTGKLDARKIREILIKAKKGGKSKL
# Active calls of the source: *; nt = no result shown. Only some compounds are listed: those with a hit (about 3.9% of all), similar ones and a draw of the others.
SMILES,HSP90 refold inh,HIF-2a inh,aSyn UTR inh,TRAIL sens C8,TWEAK-Fn14 inh,TROY signal inh,HSP90 confirm,FLuc counter
COCCCN=C1NN=C(c2cc(C)n(-c3ccccc3F)c2C)CS1,17.6*,21.0,-20.8,53.3*,58.5*,5.7,69.5*,64.4*
Cc1ccccc1N1C(=O)C(Cl)=C(N2CCOCC2)C1=O,-2.3,15.6,-1.9,1.8,6.5,2.1,nt,nt
Cc1ccc2nc(-c3cccc(N)c3)[nH]c2c1,17.8*,-20.3,40.2,67.7*,60.9*,11.8,45.3*,32.5*
O=C(NCC[C@H]1CC[C@@H](NC(=O)C2CCOCC2)[C@@H](CO)O1)Nc1ccc(Cl)cc1,nt,-5.8,nt,13.2,nt,nt,nt,nt
Cc1cccc(NC(=O)c2ncn3c2C(=O)N[C@H](C)C3)c1,nt,-33.0,nt,10.8,1.0,20.4,nt,nt
COc1ccc(-c2cc3nc(CCl)[nH]c(=O)c3s2)cc1,49.8*,-9.8,71.2*,90.8*,63.0*,-2.0,56.5*,59.3*
Cc1cc(O)c2c(-c3ccccc3)cc(=O)oc2c1,2.8,-14.9,nt,6.3,16.5,-19.4,nt,nt
CCCCNC(=O)COC(=O)c1c2c(nc3ccccc13)CCC2,33.0*,13.5,12.6,1.1,24.4,10.2,6.4,-4.8
Cc1cc(C)c2c(N)c(C(=O)Nc3ncc(C)s3)sc2n1,70.2*,86.6*,nt,94.0*,79.0*,4.7,91.6*,87.5*
CC(=O)/C=C(\C)Nc1ccccc1O,17.7*,11.0,-32.5,15.2,9.7,-7.0,25.9*,-8.3
O=C(/C=C/Nc1ccccc1Br)c1ccccn1,86.5*,85.2*,114.3*,92.6*,104.5*,83.8*,97.7*,93.8*
CCN(CC)S(=O)(=O)c1ccc(C)c(NC(=O)CN2CCN(Cc3ccccc3)CC2)c1,28.8*,11.9,-3.8,-7.4,-2.3,6.7,4.6,-0.9
Cc1nc2[nH]c(=S)[nH]c2cc1Br,-2.3,13.3,-0.7,-0.8,1.1,11.6,nt,nt
Cc1cc(-c2ccccc2)c2c(=O)[nH][nH]c2n1,18.3*,12.8,3.6,-3.5,-16.3,11.4,-8.1,-16.6
COc1ccc(Br)cc1C1=CC(=O)C[C@H](c2ccc(F)cc2)C1,nt,-5.1,nt,19.8,-8.2,8.7,nt,nt
Oc1c(N=Nc2ccccc2)sc2ccccc12,17.8*,-295.3,-191.6,44.4,35.1,0.6,48.4*,39.1*
CCCCCN=Cc1c(C)[nH]n(-c2nc3ccccc3s2)c1=O,26.0*,10.3,62.5*,83.9*,86.7*,38.8,12.3,1.5
NC(=S)N/N=C/c1ccc(C23CC4CC(CC(C4)C2)C3)cc1,23.6*,nt,-309.8,nt,nt,nt,8.2,-31.8
CCOC(=O)C1=CCN(S(=O)(=O)c2ccccc2Br)C1c1ccccc1 (stereo not drawn),nt,9.4,nt,-1.2,19.1,4.2,nt,nt
Cc1c(C(=O)NCCCN2CCOCC2)sc2nc(-c3ccc(F)cc3)cn12,-2.6,-55.0,-35.2,5.5,4.5,-7.0,nt,nt
CCOc1ccc(N2C(=O)/C(=C/c3ccccn3)SC2=S)cc1,-1.8,nt,-9.4,nt,nt,nt,nt,nt
COCCCn1c(C(=O)N2CCOCC2)cc2c(=O)n3cccc(C)c3nc21,-3.8,15.8,34.6,-6.6,15.5,-10.6,nt,nt
CCOC(=O)c1cnc(-c2ccccc2)nc1N1CCOCC1,3.3,21.8,9.6,3.7,10.8,2.4,nt,nt
CC(C)n1cc(C#N)c(N)n1,nt,11.2,nt,-11.6,7.8,7.6,nt,nt
COC(=O)C[C@H]1C=C[C@H](NC(=O)Nc2ccccc2OC)[C@@H](CO)O1,nt,8.0,nt,-5.8,nt,nt,nt,nt
COc1ccc(OC)c(/C=N/Nc2nncn2/N=C/c2cc(OC)ccc2OC)c1,42.0*,-40.6,2.0,-14.3,22.5,7.7,-2.2,-12.5
Cc1cc(/C=C(\C#N)C(=O)N2CCOCC2)c(C)n1C1CCCC1,37.3*,-100.7,2.0,39.4,73.7*,73.7*,51.6*,47.9*
